These results are taken from PubChem BioAssay (EPA / NIEHS).

Records with an inconclusive call do not appear. Active and inactive are the calls of the source. How the source made its calls, unless noted: active means hit-call score of the fitted dose curve at least 0.9, where 1 is the maximum; inactive means score below 0.9.

The target in test [1] is human Retinoid X Receptor beta (RXRb), RXRB (gene 6257) (UniProt P28702). Briefly: ATG_RXRb_TRANS: Attagene TRANS-FACTORIAL HepG2 Assay for human Retinoid X Receptor beta (RXRb) (AID 2283013; active means hit-call score of the fitted dose curve at least 0.9, where 1 is the maximum). In short, it runs like this: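 HepG2 cells transiently transfected with multiplexed reporter units driven by GAL4-UAS and exogenous chimeric NR-Gal4 proteins; treated 24 h. Reporter mRNA measured by RT-PCR, 6-FAM labelling and capillary electrophoresis; gain-of-signal fitted versus DMSO baseline.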
human Retinoid X Receptor beta (RXRb), RXRB (gene 6257), sequence (P28702 whole entry, looked up, the tested form may be a part): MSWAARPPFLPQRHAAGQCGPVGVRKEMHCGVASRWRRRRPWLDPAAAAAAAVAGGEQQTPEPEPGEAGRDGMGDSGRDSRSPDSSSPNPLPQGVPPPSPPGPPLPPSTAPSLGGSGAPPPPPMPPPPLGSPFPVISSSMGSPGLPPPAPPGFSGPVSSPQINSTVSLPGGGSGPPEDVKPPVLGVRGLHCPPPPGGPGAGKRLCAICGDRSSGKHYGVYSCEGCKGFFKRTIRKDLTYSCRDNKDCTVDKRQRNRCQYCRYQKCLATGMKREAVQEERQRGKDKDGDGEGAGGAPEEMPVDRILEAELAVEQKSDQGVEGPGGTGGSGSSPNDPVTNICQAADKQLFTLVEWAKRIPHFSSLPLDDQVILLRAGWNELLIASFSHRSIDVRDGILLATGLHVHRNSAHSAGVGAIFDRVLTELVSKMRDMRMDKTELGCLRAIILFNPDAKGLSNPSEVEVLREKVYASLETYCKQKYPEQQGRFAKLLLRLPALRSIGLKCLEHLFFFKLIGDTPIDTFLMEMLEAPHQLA

Test [2] has as its target human Thyroid Receptor alpha (THRa1), THRA (gene 7067) (UniProt P10827). Briefly: ATG_THRa1_TRANS: Attagene TRANS-FACTORIAL HepG2 Assay for human Thyroid Receptor alpha (THRa1) (AID 2283014; active means hit-call score of the fitted dose curve at least 0.9, where 1 is the maximum). In short, it runs like this: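 Transcripts from GAL4-UAS-driven reporters, measured after 24 h compound exposure by RT-PCR plus capillary electrophoresis of 6-FAM-labeled fragments, were fitted for gain of signal relative to DMSO. Cells: transiently transfected HepG2 expressing NR-Gal4 chimeras.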

The target of test [3] is human Vitamin D Receptor (VDR), VDR (gene 7421) (UniProt P11473). Briefly: ATG_VDR_TRANS: Attagene TRANS-FACTORIAL HepG2 Assay for human Vitamin D Receptor (VDR) (AID 2283022; active means hit-call score of the fitted dose curve at least 0.9, where 1 is the maximum). The method, boiled down:
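Transactivation by an exogenous VDR-Gal4 chimera in transiently transfected HepG2 cells was measured as reporter transcript level 24 hours after chemical treatment. RT-PCR products were analysed by capillary electrophoresis and fitted in the positive direction relative to DMSO.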

Read-out in test [4]: E-selectin (Homo sapiens) (UniProt P16581)
Briefly: BSK_3C_Eselectin: BioMAP Diversity Plus: 3C Assay for Eselectin Biomarker Activity (AID 2283015).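 On outcome: cell surface E-selectin protein quantified by ELISA 24 h after dosing.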 The settings on record: primary human endothelial cells (HUVEC); actives raise or lower the signal. The method, boiled down:
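E-selectin ELISA readout, fitted bidirectionally relative to DMSO, taken 24 h post-dosing in HUVEC cultures of the 3C system. Overt cytotoxicity tracked with sulforhodamine B staining of parallel wells.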

Read-out in test [5]: Interleukin-1 alpha (IL1a), IL1A (gene 3552)
Put plainly: BSK_BE3C_IL1a: BioMAP Diversity Plus: BE3C Assay for Interleukin-1 alpha (IL1a) Biomarker Activity (AID 2283016). The settings on record: primary human bronchial epithelial cells; actives raise or lower the signal. In short, it runs like this:
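Human primary bronchial epithelial cells (BE3C system) were dosed with compound and IL-1a measured by ELISA 24 h later. Activity was fitted bidirectionally against DMSO baseline; cytotoxicity was tracked in parallel cultures by SRB total-protein staining.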

Read-out in test [6]: Monocyte Chemoattractant Protein-1 (MCP1), CCL2 (gene 6347)
Put plainly: BSK_3C_MCP1: BioMAP Diversity Plus: 3C Assay for Monocyte Chemoattractant Protein-1 (MCP1) Biomarker Activity (AID 2283017). The settings on record: primary human endothelial cells (HUVEC); actives raise or lower the signal. In short, it runs like this:
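MCP-1 was measured by ELISA 24 h after dosing in primary HUVEC 3C cultures and fitted in both directions relative to DMSO; cytotoxicity was checked by SRB total-protein staining in parallel wells.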

Read-out in test [7]: Monocyte Chemoattractant Protein-1 (MCP1), CCL2 (gene 6347)
Briefly: BSK_4H_MCP1: BioMAP Diversity Plus: 4H Assay for Monocyte Chemoattractant Protein-1 (MCP1) Biomarker Activity (AID 2283018). The note with it: primary human endothelial cells (HUVEC); actives raise or lower the signal. In short, it runs like this: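 Human umbilical vein endothelial cells (4H system) dosed with chemical; MCP-1 measured by ELISA 24 h after dosing. Bidirectional curve fitting against DMSO negative control as baseline; parallel SRB total-protein staining tracks overt cytotoxicity.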

Read-out in test [8]: Human Leukocyte Antigen - DR isotype (HLADR), HLA-DRA (gene 3122)
Briefly: BSK_3C_HLADR: BioMAP Diversity Plus: 3C Assay for Human Leukocyte Antigen - DR isotype (HLADR) Biomarker Activity (AID 2283019).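 On outcome: ELISA of cell-surface HLA-DR on HUVEC 24 h after dosing.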 The note with it: primary human endothelial cells (HUVEC); actives raise or lower the signal. The method, boiled down: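 Bidirectional fitting against DMSO was applied to the HLA-DR ELISA signal from human umbilical vein endothelial cells, 24 h post-dose. Cytotoxicity came from parallel SRB total-protein staining; 3C proliferation was counted by SRB at 48 h.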

Read-out in test [9]: Interleukin-8 (IL8), CXCL8 (gene 3576)
Put plainly: BSK_3C_IL8: BioMAP Diversity Plus: 3C Assay for Interleukin-8 (IL8) Biomarker Activity (AID 2283020). The note with it: primary human endothelial cells (HUVEC); actives raise or lower the signal. The method, boiled down:
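Primary human umbilical vein endothelial cells (3C system) were exposed to test chemical for 24 h, then IL-8 was quantified by ELISA. Responses were fitted bidirectionally against DMSO vehicle as baseline.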

Read-out in test [10]: Monokine induced gamma interferon (MIG), CXCL9 (gene 4283)
Briefly: BSK_3C_MIG: BioMAP Diversity Plus: 3C Assay for Monokine induced gamma interferon (MIG) Biomarker Activity (AID 2283021).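 On AC50: MIG protein level measured by immunoassay in the treated endothelial cultures.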 The settings on record: primary human endothelial cells (HUVEC); actives raise or lower the signal. The method, boiled down: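 Primary human umbilical vein endothelial cells in the 3C system were exposed to chemical for 24 h, after which MIG was quantified by ELISA. Activity was fitted bidirectionally against DMSO as negative control and baseline.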

A short description of test [11]: BSK_3C_SRB: Viability Assessment in the BioMAP Diversity Plus: 3C Assay (AID 2283023).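 Further: fitted both ways against DMSO so a hit may be signal rise or drop.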 The settings on record: primary human endothelial cells (HUVEC). The method, boiled down: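 Cytotoxicity readout in parallel HUVEC 3C cultures: after 24 h compound exposure, cells fixed with 10% TCA, stained with 0.1% SRB and read at 560 nm. Gain or loss relative to DMSO fitted.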

Read-out in test [12]: Matrix Metallopeptidase 1 (MMP1), MMP1 (gene 4312)
Briefly: BSK_BE3C_MMP1: BioMAP Diversity Plus: BE3C Assay for Matrix Metallopeptidase 1 (MMP1) Biomarker Activity (AID 2283024). The settings on record: primary human bronchial epithelial cells; actives raise or lower the signal. In short, it runs like this: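 Primary human bronchial epithelial cells were dosed with test chemicals, and MMP1 levels were measured by ELISA 24 h later. Data were fitted bidirectionally against DMSO as the negative control and activity baseline.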

The nature of test [13]: BSK_3C_Vis: BioMAP Diversity Plus: 3C Assay for Morphology Visualization (AID 2283025).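 Further: fitted both ways so gain or loss versus DMSO counts.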 The settings on record: primary human endothelial cells (HUVEC). The method, boiled down:
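Human umbilical vein endothelial cells in the 3C system were imaged by light microscopy 24 h after chemical dosing to record cell morphology. Activity was fitted bidirectionally against DMSO as negative control and baseline; the endpoint serves as a background control.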

Read-out in test [14]: Pselectin, SELP (gene 6403)
Put plainly: BSK_4H_Pselectin: BioMAP Diversity Plus: 4H Assay for Pselectin Biomarker Activity (AID 2283026). The settings on record: primary human endothelial cells (HUVEC); actives raise or lower the signal. In short, it runs like this: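 Primary human umbilical vein endothelial cells were exposed to test chemical for 24 h, then cell-surface P-selectin was quantified by ELISA. Activity was fitted bidirectionally against DMSO as negative control and baseline.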

Test [15] is described as follows: BSK_4H_SRB: Viability Assessment in the BioMAP Diversity Plus: 4H Assay (AID 2283027).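 Further: cells exposed to compound for 24 h before staining.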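 On AC50: curves fitted both ways versus DMSO so AC50 may be loss or gain.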 The settings on record: primary human endothelial cells (HUVEC). The method, boiled down: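 Absorbance at 560 nm of SRB-stained total protein served as the viability read-out in confluent primary human umbilical vein endothelium 24 h after chemical treatment. Curves were fitted bidirectionally against DMSO as negative control.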

The nature of test [16]: BSK_BE3C_SRB: Viability Assessment in the BioMAP Diversity Plus: BE3C Assay (AID 2283028).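 On AC50: fitted both ways so AC50 may mark signal gain or loss versus DMSO.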 The settings on record: primary human bronchial epithelial cells. The method, boiled down:
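Cytotoxicity read-out: SRB (0.1%) staining of TCA-fixed (10%) human lung bronchial epithelial cells, absorbance 560 nm, 24 h post-dosing. Curves fitted both directions relative to DMSO.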

Read-out in test [17]: Thrombomodulin, THBD (gene 7056)
Put plainly: BSK_3C_Thrombomodulin: BioMAP Diversity Plus: 3C Assay for Thrombomodulin Biomarker Activity (AID 2283029). The note with it: primary human endothelial cells (HUVEC); actives raise or lower the signal. The method, boiled down:
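Primary human umbilical vein endothelial cells (3C system) were exposed to chemical for 24 h, then thrombomodulin levels were measured by ELISA. Activity was fitted bidirectionally against the DMSO negative control as baseline.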

Read-out in test [18]: Urokinase-type plasminogen activator receptor (uPAR), PLAUR (gene 5329)
Put plainly: BSK_4H_uPAR: BioMAP Diversity Plus: 4H Assay for Urokinase-type plasminogen activator receptor (uPAR) Biomarker Activity (AID 2283030). The note with it: primary human endothelial cells (HUVEC); actives raise or lower the signal. In short, it runs like this:
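uPAR level read by ELISA on HUVEC cultures (BioMAP 4H) 24 h post-dosing, analyzed for gain or loss relative to DMSO. Parallel SRB staining assessed overt cytotoxicity.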

Read-out in test [19]: Vascular endothelial growth factor receptor 2 (Homo sapiens) (UniProt P35968)
Put plainly: BSK_4H_VEGFRII: BioMAP Diversity Plus: 4H Assay for Vascular endothelial growth factor receptor 2 (VEGFR2) Biomarker Activity (AID 2283031). The settings on record: primary human endothelial cells (HUVEC); actives raise or lower the signal. The method, boiled down: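 Measured by ELISA after 24 h of compound treatment: VEGFR2 on primary human umbilical vein endothelial cells, fitted in both directions relative to DMSO. Parallel cultures received SRB staining (560 nm) for overt cytotoxicity.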

Read-out in test [20]: Human Leukocyte Antigen - DR isotype (HLADR), HLA-DRA (gene 3122)
Put plainly: BSK_BE3C_HLADR: BioMAP Diversity Plus: BE3C Assay for Human Leukocyte Antigen - DR isotype (HLADR) Biomarker Activity (AID 2283032). The note with it: primary human bronchial epithelial cells; actives raise or lower the signal. The method, boiled down:
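Human primary bronchial epithelial cells in the BE3C system were exposed to chemicals for 24 h, after which HLA-DR levels were quantified by ELISA. Activity was fitted bidirectionally, gain or loss of signal, against DMSO as negative control and baseline.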

human Vitamin D Receptor (VDR), VDR (gene 7421), sequence (P11473 whole entry, looked up, the tested form may be a part): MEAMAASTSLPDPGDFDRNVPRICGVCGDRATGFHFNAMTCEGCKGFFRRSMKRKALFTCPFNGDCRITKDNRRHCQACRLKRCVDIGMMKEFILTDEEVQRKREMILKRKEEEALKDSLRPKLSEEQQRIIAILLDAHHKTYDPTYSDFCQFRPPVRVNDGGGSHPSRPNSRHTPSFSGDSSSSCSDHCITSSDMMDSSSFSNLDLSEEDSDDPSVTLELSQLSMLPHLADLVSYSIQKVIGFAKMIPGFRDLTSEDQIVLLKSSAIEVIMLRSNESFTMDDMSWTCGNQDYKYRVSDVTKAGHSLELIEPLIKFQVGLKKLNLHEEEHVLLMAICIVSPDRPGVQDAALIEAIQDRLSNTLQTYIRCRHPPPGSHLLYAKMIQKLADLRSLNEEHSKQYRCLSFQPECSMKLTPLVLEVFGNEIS
human Thyroid Receptor alpha (THRa1), THRA (gene 7067), sequence (P10827 whole entry, looked up, the tested form may be a part): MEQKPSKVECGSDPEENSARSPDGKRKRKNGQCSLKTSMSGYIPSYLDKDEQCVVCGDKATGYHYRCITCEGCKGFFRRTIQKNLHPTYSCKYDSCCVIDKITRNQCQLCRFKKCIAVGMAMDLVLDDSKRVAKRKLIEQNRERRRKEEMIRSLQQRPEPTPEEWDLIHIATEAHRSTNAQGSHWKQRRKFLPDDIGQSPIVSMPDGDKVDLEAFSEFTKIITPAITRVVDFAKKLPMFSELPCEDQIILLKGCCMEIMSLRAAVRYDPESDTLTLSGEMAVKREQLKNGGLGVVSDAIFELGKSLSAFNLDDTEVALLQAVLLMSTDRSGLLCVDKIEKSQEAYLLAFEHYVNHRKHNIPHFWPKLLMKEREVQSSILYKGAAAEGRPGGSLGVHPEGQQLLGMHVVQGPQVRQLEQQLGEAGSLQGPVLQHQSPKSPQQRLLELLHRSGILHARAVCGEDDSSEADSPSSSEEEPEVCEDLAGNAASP
E-selectin (Homo sapiens), sequence (P16581 whole entry, looked up): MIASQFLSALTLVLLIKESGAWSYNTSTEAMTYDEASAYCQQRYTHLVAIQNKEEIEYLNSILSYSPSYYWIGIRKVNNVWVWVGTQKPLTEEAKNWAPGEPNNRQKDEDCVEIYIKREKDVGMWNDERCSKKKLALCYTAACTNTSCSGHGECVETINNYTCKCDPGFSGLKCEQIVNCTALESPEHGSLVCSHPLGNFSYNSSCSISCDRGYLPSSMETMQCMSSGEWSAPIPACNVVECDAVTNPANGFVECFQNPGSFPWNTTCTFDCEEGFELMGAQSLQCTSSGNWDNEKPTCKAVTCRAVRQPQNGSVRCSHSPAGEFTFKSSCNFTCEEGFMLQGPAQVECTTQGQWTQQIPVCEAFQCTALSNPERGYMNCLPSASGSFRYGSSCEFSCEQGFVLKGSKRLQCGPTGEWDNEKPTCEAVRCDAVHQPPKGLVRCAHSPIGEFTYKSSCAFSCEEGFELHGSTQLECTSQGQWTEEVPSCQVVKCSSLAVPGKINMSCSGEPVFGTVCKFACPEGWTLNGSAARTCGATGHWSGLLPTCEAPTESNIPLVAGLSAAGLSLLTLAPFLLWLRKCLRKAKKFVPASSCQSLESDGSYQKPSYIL

With `O=C(O)CCCC[C@@H]1SC[C@@H]2NC(=O)N[C@@H]21`, the compound was classed as inactive in [1], in test [2] and in [3].

In the case of `O=C1CCCCCCCCCCCCCCCO1`, in [1], the concentration at half-maximal activity (AC50) was 70.4 µM (active). Further, the result in test [2] was inactive.

In the case of `O=C1CCCC1`, the outcome in test [1], in [2] and in test [3] was inactive.

Turning to `O=C1c2ccccc2C(=O)C1c1nc2ccccc2c(Br)c1O`, the outcome in test [1] and in test [2] was inactive.

For `NCCCN1CCN(CCCN)CC1`, the compound was called inactive in test [1] and in test [2].

Take `N#[N+]c1ccc2c(S(=O)(=O)[O-])cccc2c1O`: the compound was called inactive in test [1], in test [2], in test [4], in [5], in [6] and in test [7]. Moreover, the outcome in [8], in [9], in test [10], in [11], in [12] and in test [13] was inactive. Besides, the result in test [14], in test [15], in test [16], in test [17], in test [18] and in test [19] was inactive. The result in [20] was inactive.

Regarding `O=S(=O)(O)c1cc(S(=O)(=O)O)c2ccc3c(S(=O)(=O)O)cc(S(=O)(=O)O)c4ccc1c2c43`, the outcome in test [1] and in test [2] was inactive.

On to `C#CC1(O)CC[C@H]2[C@@H]3CCC4=CCCC[C@@H]4[C@H]3CC[C@@]21C` (some centres not stated), for which the call in test [1], in test [2], in test [3] and in test [19] was inactive. Also, the concentration at half-maximal activity (AC50) is 8.71 µM (active) in [4]; 35.5 µM (active) in test [5]; 11 µM (active) in [6]; 9.46 µM (active) in test [7]; 10.8 µM (active) in [8]; 10.2 µM (active) in test [9]. The AC50 was 12.9 µM (active) in [10]; 6.9 µM (active) in test [11]; 36.4 µM (active) in test [12]; 8.8 µM (active) in test [13]; 11.4 µM (active) in [14]; 8.54 µM (active) in test [15]. The AC50 in [16] is 29.9 µM (active); in [17], 12 µM (active); in test [18], 20 µM (active); in test [20], 33.3 µM (active).

`CCCCC(CC)COCC1CO1` (configuration not stated): the result in test [1], in test [2], in test [4], in test [5], in [6] and in test [7] was inactive. Moreover, the outcome in test [8], in [9], in test [10], in [11], in test [12] and in [14] was inactive. For the same compound, the result in test [15], in [16], in test [17], in test [18], in test [19] and in test [20] was inactive.

Regarding `O=C1OC(=O)c2cc(Oc3ccc4c(c3)C(=O)OC4=O)ccc21`, the compound was classed as inactive in [1], in [2] and in test [3].

For the compound `O=S1(=O)OC(c2ccc(O)cc2)(c2ccc(O)cc2)c2ccccc21`, the compound was called inactive in test [1] and in test [2].

As for `O=C(Nc1cccc(C(F)(F)F)c1)c1cc(Br)cc(Br)c1O`, the result in [1], in test [2] and in test [3] was inactive.

`C=CC(C)(CCC=C(C)C)OC(=O)CC(C)C` (configuration not stated): the AC50 in test [1] was 30.5 µM (active). Besides, the call in test [2] and in [3] was inactive.

One may read the AC50 as the concentration giving half of the maximal activity seen.
